# Assay results: PubChem BioAssay (NCATS)
# Results filed as inconclusive are left out. Entries that show only a call come without a potency. Activity calls are given as the source filed them. Calls come from the whole dose curve; as a rule, active = well fitted inhibition curve with a large enough effect; inconclusive = small, poorly fitted or top-dose-only effect; inactive = flat fitted curve, though single readings scatter.
# Test system: Zika virus NS2B-NS3 protease
# Test: Primary screen GU AMC qHTS for Zika virus inhibitors (AID 1347154); note: nearly all actives have a fitted effect of over 70% in size
# Conditions: Zika NS2B-NS3 unlinked protease, AMC fluorogenic substrate; series mostly up to 54.1 µM
# Procedure, shortened: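 Unlinked Zika NS2B hydrophilic domain/NS3 protease domain noncovalent complex (25 nM final) in 10 mM Tris-HCl pH 8.0, 0.01% Tween 20, with AMC peptide substrate. Fluorescence (ex 340, em 450 nm) change over 15 min, room temperature; percent inhibition fitted to 4-parameter Hill equation.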
row,Compound,Potency
1,C[C@H](NC(=O)c1sccc1OCc1ccc(Cl)cc1)c1ccccc1,inactive
2,Nc1nc(F)nc2c1ncn2[C@@H]1O[C@H](COP(=O)(O)O)[C@@H](O)[C@H]1O,inactive
3,Cc1cccc(Nc2nc(-c3ccncc3)cs2)c1,inactive
4,CON=C(C(=O)N[C@@H]1C(=O)N2C(C(=O)OCOC(=O)C(C)(C)C)=C(C=Cc3scnc3C)CS[C@H]12)c1csc(N)n1,inactive
5,Nc1ncnc2c1nc(Cl)n2[C@@H]1O[C@H](CO)[C@@H](O)[C@@H]1O,inactive
6,O=C(OCC#CCSc1nnc(-c2cccc3ccccc23)o1)c1cc2ccccc2s1,inactive
7,CNC(=O)c1ccc2cc(C3(O)CCn4cncc43)ccc2c1 (centres undefined),inactive
8,CCCCCNC(=O)N1CCC(CN(Cc2ccc(Cl)cc2)Cc2ccc([N+](=O)[O-])s2)C1 (centres undefined),inactive
9,CCC(=O)NC[C@H](Cc1ccc(OCCc2nc(-c3ccccc3)oc2C)cc1)NC(C)=CC(=O)c1ccc(C(F)(F)F)cc1,inactive
